# Screening data as filed in PubChem.
# CaV13 FRET inh = Primary screen for inhibitors of IQ motif and Ca2+-dependent inactivation inhibitor domain binding in CACNA1D, Förster resonance energy transfer in living cells, …; HEK cells, CFP/YFP FRET ICDI-IQ, plate reader, 10 min; percent FRET-ratio fall versus neutral wells; inhibition, % at 12.3 µM; 340,000 tested, 0.098% active; AID 743397;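 active means mean replicate inhibition of at least 30% and at least 1% of replicates passing that level; inconclusive means only one of the two criteria is met; inactive means neither criterion is met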;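 further: 0% = median of the neutral control wells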
# rRNA inh HTS = selective bacterial rRNA inhibition in E. coli | E. coli WT GFP vs humanized-ribosome RFP mutants, fluorescence, 24 h; stronger effect = lower value; DMSO median 0, no signal -100 | GFP signal change (wild-type ribosome), % (no concentration beside the values) | 350,000 tested, 1.6% active | AID 720706;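 active means significant combined selectivity score with lowered wild-type GFP, culture density cut under 30%, mutant RFP and density less affected; inactive means any of these conditions unmet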
# PGC1a acetyl inh = modulators of PGC1a acetylation; AID 651687; U2OS PGC1a acetylation, AlphaScreen anti-acetyl-lysine; with virally co-expressed GCN5 acetyltransferase; 350,000 tested, 0.17% active; inhibition, % at 15.6 µM;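 active means every replicate shows inhibition of at least 40%; inconclusive means mean inhibition at least 40% but some replicate below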;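 further: 0% = neutral control wells and 100% = positive control wells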
# DENV2 CPE rescue = DENV2-induced cell death inhibition; 350,000 tested, 1.7% active; CPE inhibition, % at 9.99 µM; AID 651640; DENV2-infected cells, cytopathic effect rescue, plate reader; in the data active means CPE inhibition above about 20%, passing the limit was not always enough; inconclusive means no clear call, values can overlap the other calls; tested in BHK-21 cells;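 further: 0% = median of neutral control wells and 100% = median of positive control wells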
# GSIS activator = GLuc luminescence reporter in INS-1E cells, primary screen for activators of glucose-dependent secretion of insulin. AID 743287. 370,000 tested, 0.61% active. activation, % at 16.6 µM. INS-1E GLuc reporter insulin secretion, 2-3 h;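 active means lowest replicate activation of at least 40%, so every replicate reaches that level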;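 further: 0% = median of neutral control wells and 100% = median of IBMX positive control wells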
# ERAP1 HTS inh = blocks human ERAP1 aminopeptidase activity | inhibition, % at 10.7 µM | 340,000 tested, 0.15% active | recombinant ERAP1, Leu-AMC fluorescence, 60 min | Q9NZ08 | AID 652197;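 active means mean replicate inhibition of at least 30%, or all replicates individually reaching that 30% level; inactive means mean below 30% and not every replicate reaching it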;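 further: 0% = neutral control wells and 100% = L-leucinethiol positive control wells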
# Target sequence (Q9NZ08 whole entry, looked up): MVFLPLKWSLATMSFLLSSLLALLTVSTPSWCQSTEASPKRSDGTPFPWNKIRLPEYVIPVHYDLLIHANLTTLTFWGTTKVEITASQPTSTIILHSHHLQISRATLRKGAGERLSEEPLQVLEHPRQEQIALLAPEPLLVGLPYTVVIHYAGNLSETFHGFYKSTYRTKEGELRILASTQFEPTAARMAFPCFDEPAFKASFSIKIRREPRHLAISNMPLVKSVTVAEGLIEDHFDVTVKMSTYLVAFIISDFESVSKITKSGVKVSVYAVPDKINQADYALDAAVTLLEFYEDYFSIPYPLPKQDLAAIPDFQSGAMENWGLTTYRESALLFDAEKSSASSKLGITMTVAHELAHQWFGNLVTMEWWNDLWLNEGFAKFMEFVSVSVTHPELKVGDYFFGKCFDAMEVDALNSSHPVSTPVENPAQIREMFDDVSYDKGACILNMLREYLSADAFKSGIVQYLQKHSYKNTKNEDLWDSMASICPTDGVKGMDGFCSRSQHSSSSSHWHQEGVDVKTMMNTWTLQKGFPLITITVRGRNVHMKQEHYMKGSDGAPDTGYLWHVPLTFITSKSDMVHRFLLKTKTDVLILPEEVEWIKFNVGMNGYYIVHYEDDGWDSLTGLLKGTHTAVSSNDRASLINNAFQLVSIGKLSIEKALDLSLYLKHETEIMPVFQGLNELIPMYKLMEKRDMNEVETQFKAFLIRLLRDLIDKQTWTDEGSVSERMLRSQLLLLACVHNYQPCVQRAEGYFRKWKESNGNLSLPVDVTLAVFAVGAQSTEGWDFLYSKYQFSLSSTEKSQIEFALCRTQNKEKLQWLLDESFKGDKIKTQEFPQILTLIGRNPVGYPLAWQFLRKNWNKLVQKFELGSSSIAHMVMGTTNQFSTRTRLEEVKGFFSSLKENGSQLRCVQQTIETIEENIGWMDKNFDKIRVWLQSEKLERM
# * = called active by the depositor; ? = inconclusive; nt = no result given; + = active, no number. Shown are actives, neighbours in structure and some others; about 3.2% of the full set was active somewhere.
SMILES,CaV13 FRET inh,rRNA inh HTS,PGC1a acetyl inh,DENV2 CPE rescue,GSIS activator,ERAP1 HTS inh
COc1cc(C(=O)Nc2nc(-c3cccs3)cs2)cc(OC)c1OC,-6,-30*,-16,-4,-10,-1
O=C(c1cccc(F)c1)N1CCCc2ccccc21,-10,-1,0,1,84*,-2
CS(=O)(=O)N1C[C@@H]2C(c3ccccc3)[C@H](C1)N2Cc1ccc(F)cc1 (stereo partly drawn),nt,-8,nt,nt,11,nt
c1ccc(CCSc2ncnc3nc[nH]c23)cc1,19,-11,3,7,-3,5
CC1(C)Cc2c(cnn2-c2ccccc2)C(NC(=O)CCN2CCCC2=O)C1 (stereo not drawn),-2,6,nt,-9,41*,-4
CCCN1[C@@H]2Cn3c(ccc(-c4ccccc4)c3=O)[C@H]1[C@@H](C(=O)NCCc1cn(C)cn1)[C@@H]2CO,nt,2,nt,-1,19,1
C[C@@H]1CN(C)C(=O)Cc2cc(N)ccc2O[C@H]1CN(C)C(=O)OC(C)(C)C,nt,-2,nt,nt,5,nt
O=C(NCc1cccnc1)/C(=C\c1ccc(-c2ccc(Cl)c(Cl)c2)o1)S(=O)(=O)c1ccccc1,-1,-21,59*,3,-12,-2
CCCOC(=O)c1ccc(O)cc1,nt,-1,-17,26*,13,-3
COc1ccc(/C=C\c2cc(OC)c(OC)cc2CC[N+](C)(C)C)cc1OC,-4,nt,-8,-2,nt,99*
Cc1noc(C)c1S(=O)(=O)Nc1ccc2c(c1)C(=O)N([C@@H](C)CO)C[C@H](C)[C@@H](CN(C)Cc1ccc(C(=O)O)cc1)OCCCC[C@H](C)O2,nt,1,-5,34*,19,-6
C[C@@H]1CN([C@@H](C)CO)S(=O)(=O)c2ccc(C#CC3CC3)cc2O[C@@H]1CN(C)C,nt,5,-8,?,8,-4
COc1ccc2c3c(n(C)c2c1)[C@H](CO)N(C(C)=O)CC31CCN(C(=O)c2cnccn2)CC1,nt,-1,-3,5,23,-2
COC(=O)[C@H](Cc1ccccc1)NCCCn1cnc(C(=O)Nc2ccc(C)c(C)c2)n1,-7,-35*,-3,-11,-3,nt
C[C@H]1CN([C@@H](C)CO)C(=O)c2cc(NC(=O)Nc3ccc(F)cc3)ccc2O[C@@H]1CN(C)C,nt,1,2,26*,-6,0
O=C(O)[C@@H]1CCCN1S(=O)(=O)c1cccc(S(=O)(=O)N2CCC[C@H]2C(=O)O)c1,68*,21,3,5,-14,4
O=C(COc1ccc(Cl)cc1Cl)NC(=S)N1CCCc2ccccc21,-8,-26*,nt,-7,-8,6
Cc1ccc(-c2nnc(SCC(=O)CC(=O)Nc3ccccc3)n2C)cc1,-5,nt,1,nt,nt,nt
Cc1ccccc1-c1ccccc1[C@H]1[C@@H](C#N)N(C(=O)c2ccccc2)[C@@H]1CO,nt,nt,-31,3,nt,0
CN(C)CCCN(Cc1ccccc1)C(=S)Nc1cccc(C(F)(F)F)c1,-5,nt,-15,nt,-9,nt
Cc1cc(=O)oc2c(CN3CCCC3)c(O)ccc12,-12,10,3,-4,-1,41*
CCCNC(=O)C[C@@H]1CC[C@@H]2[C@H](COC[C@@H](O)CN2C(=O)Nc2ccccc2OC)O1,nt,1,-10,6,-1,-1
C[C@@H](NC(=O)C[C@@H]1C[C@H]2c3cc(NC(=O)Nc4ccccc4F)ccc3O[C@H]2[C@H](CO)O1)c1ccccc1,nt,3,7,0,12,0
CC/C(=N\NC(=O)c1ccc2c(c1)OCO2)c1ccccc1,-6,7,nt,33*,-8,5
CC(Sc1nc(O)c(-c2ccccc2)c(=O)[nH]1)C(=O)Nc1ccc(Cl)cc1 (stereo not drawn),5,-24*,nt,-7,-7,3
SMILES,CaV13 FRET inh,rRNA inh HTS,PGC1a acetyl inh,DENV2 CPE rescue,GSIS activator,ERAP1 HTS inh
O=C(C[C@H]1C=C[C@H](NC(=O)c2ccccc2)[C@H](CO)O1)NCc1ccc(Oc2ccccc2)cc1,nt,-9,-1,31*,-11,1
COc1ccc2c3c([nH]c2c1)[C@H](CO)NCC31CN(C(=O)Cc2cccnc2)C1,nt,3,6,7,18,1
Cc1ccc2nc3c(cc(S(=O)(=O)c4ccccc4)c(=N)n3Cc3ccco3)c(=O)n2c1,+,-21*,-1,6,nt,-60
COc1cc(OC)c(C(=O)NCC(c2cccs2)N(C)C)cc1OC (stereo not drawn),nt,nt,-14,nt,nt,nt
C[C@@H]1CCCCO[C@H](CN(C)S(C)(=O)=O)[C@@H](C)CN([C@@H](C)CO)C(=O)c2cc(NS(=O)(=O)c3ccccc3)ccc2O1,nt,-1,-3,1,-5,1
O=C(C[C@@H]1CC[C@H]2[C@@H](COC[C@H](O)CN2C(=O)C2CCCC2)O1)NCc1ccncc1,nt,0,5,12,3,0
NC(=O)c1ccc(NC(=O)COC(=O)C2CC3C=CC2C3)cc1 (stereo not drawn),-9,2,7,?,21,4
C[C@@H]1CN([C@@H](C)CO)C(=O)Cc2cc(NC(=O)Cc3cn(C)c4ccccc34)ccc2O[C@@H]1CN(C)Cc1ccc(C(F)(F)F)cc1,nt,-1,-6,77*,-1,-1
C=CCn1c(SCC(=O)NC2CC2)nc2sc(CC)cc2c1=O,-5,1,nt,5,7,-2
COc1cc2ccc(=O)oc2c(O[C@@H]2O[C@H](CO)[C@@H](O)[C@H](O)[C@H]2O)c1O,0,2,-10,0,8,59*
O=C(COC(=O)c1cccc(Br)c1)Nc1ccc2[nH]c(=O)[nH]c2c1,-6,8,-7,73*,0,1
Cc1cc(-c2nnc(SCC(=O)Nc3nc(-c4ccc(Cl)cc4)cs3)o2)no1,-5,-33*,2,1,20,6
CCOC(=O)c1c2n(c3ccc(OC(C)=O)cc13)CCC2,3,-7,-2,2,48*,4
O=C1c2ccccc2NC(c2ccccn2)N1c1ccc(Cl)cc1 (stereo not drawn),-5,nt,3,nt,62*,nt
CN(C)Cc1cn(CC[C@@H]2CC[C@@H](NC(=O)Nc3ccc4c(c3)OCO4)[C@@H](CO)O2)nn1,nt,-1,7,8,-5,-2
O=[N+]([O-])c1ccc(/C=N/N2CCN(Cc3ccccc3)CC2)cc1,-19,-16*,16,-1,-21,0
CN(C)C(CNC(=O)c1ccccc1C(F)(F)F)c1ccco1 (stereo not drawn),-3,1,nt,1,7,-2
